A selection: hits, their analogues and other compounds. The true share with any hit is near 4.7%.
D1 agonist – Allosteric Agonists of the Human D1 Dopamine Receptor: qHTS; 360,000 tested, 1% active; HEK293 T-REx D1 cells, calcium flux, agonist mode; activation, % at 2 µM; note: 0% is about no effect
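Tetracycline-induced HEK293 TREx D1 cells, force-coupled to calcium signalling, were dye-loaded with a no-wash calcium kit. Compound was pin-added after a 10 s baseline. Fluorescence was read kinetically at 1 cycle/s for 180 s, with calcium rises flagged as agonism.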
D1 antagonist – Antagonist of Human D 1 Dopamine Receptor: qHTS | D(1A) dopamine receptor (Homo sapiens), P21728 | HEK293 TREx D1 cells, calcium flux, dopamine EC80; hits give low values | activity change, negative = inhibition, % at 10 µM | 360,000 tested, 3.2% active; in the data active = activity change below about -30%; note: % is set by controls: 0 for no effect and ±100 for the full control effect
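Using tetracycline-induced force-coupled D1 Hek293 cells and a calcium dye, signals were followed for 180 s after compound, then for 180 s after EC80 dopamine, to detect inhibitors.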
TRHR agonist – qHTS for Small Molecule Agonists and Allosteric Enhancers of Human TRH Receptor: Primary Screen for Agonists; activation, % at 2 µM; TRHR cells, calcium flux fluo-8, FDSS agonist mode; 360,000 tested, 0.18% active; Thyrotropin-releasing hormone receptor (Homo sapiens), P34981; note: 0% is about no effect
Target sequence (P34981 whole entry, looked up): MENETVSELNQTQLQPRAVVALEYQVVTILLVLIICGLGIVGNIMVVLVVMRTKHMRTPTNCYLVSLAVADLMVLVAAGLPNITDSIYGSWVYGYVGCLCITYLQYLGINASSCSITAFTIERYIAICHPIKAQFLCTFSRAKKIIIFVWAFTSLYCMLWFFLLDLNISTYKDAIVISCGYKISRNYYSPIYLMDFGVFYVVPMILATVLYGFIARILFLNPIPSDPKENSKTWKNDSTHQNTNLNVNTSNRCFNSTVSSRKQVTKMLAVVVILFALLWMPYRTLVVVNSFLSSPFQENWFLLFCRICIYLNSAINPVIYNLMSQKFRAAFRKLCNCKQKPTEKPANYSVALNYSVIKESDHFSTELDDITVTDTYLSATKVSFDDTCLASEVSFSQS
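Fluo-8-loaded TRHR cells; 10 s baseline, compound added, kinetic Ca2+ fluorescence read 1/s, agonist mode.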
D1 PAM – Potentiators of Human D1 Dopamine Receptor: qHTS; D(1A) dopamine receptor (Homo sapiens), P21728; HEK293 TREx D1 cells, calcium flux, dopamine EC20 potentiation; potentiation, % at 10 µM; 360,000 tested, 0.036% active; AID 504651, 2011; in the data active = potentiation above about 30%; note: 0% is about no effect
TRHR PAM – qHTS for Small Molecule Agonists and Allosteric Enhancers of Human TRH Receptor: Primary Screen for Enhancers | enhancement, % at 2 µM | AID 493056, 2011 | 360,000 tested, 0.66% active | TRHR cells, fluo-8 calcium fluorescence, EC20 TRH enhancement | Thyrotropin-releasing hormone receptor (Homo sapiens), P34981; in the data active = enhancement above about 30%; note: 0% is about no effect
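TRHR-expressing cells loaded with fluo-8 calcium dye were read kinetically (ex 480/em 530) during compound addition, then stimulated with an EC20 of TRH (10 nM final). Enhancement of the Gq-mediated intracellular calcium response was scored.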
An asterisk follows results filed as active; · = no result given. Cut-off read from the data, not from the text of the source, unless noted: active = activation above about 30%; inactive = the rest.

SMILES	D1 agonist	D1 antagonist	TRHR agonist	D1 PAM	TRHR PAM
N#Cc1cc(C(=O)c2cc(F)ccc2O)cn(-c2nccs2)c1=O	306*	7	183*	-7	4
O=C1CN(C(=O)c2ccc(S(=O)(=O)N3CCCC3)cc2)C(c2ccccc2)c2cc(Br)ccc2N1 (stereo not given)	6	3	1	1	0
COc1cc(NC(=O)CCN2CC(C)OC(C)C2)cc(OC)c1 (stereo not given)	3	-1	0	0	-2
CN(Cc1c(F)cccc1Cl)C(=O)CNC(=O)c1cccs1	3	-12	1	4	-5
COc1ccccc1NC(=O)CSc1nnc2c(n1)[nH]c1ccccc12	1	11	-2	-4	5
Cc1cc(OCc2cc(C(=O)N(C)Cc3ccccn3)no2)cc(C)c1Cl	3	0	-1	-2	12
NC(=O)CSc1nnc2sc3ccccc3n12	1	-15	0	32*	14
S=C(NCc1cccnc1)Nc1ccc(Cl)c(Cl)c1	28	-46*	3	-4	-14
CCc1ccccc1NC(=O)CSc1nc(C)c(C)o1	8	-12	-1	-1	-4
COc1ccc(NS(=O)(=O)c2cccc(NC(=O)COc3ccc(OC)cc3)c2)cc1	21	-33*	-1	-4	5
Cc1cc(C)c(C(=O)COC(=O)Cn2c(C)csc2=O)cc1C	3	-36*	0	-11	3
Cc1cccn2c(=O)c(/C=C(\C#N)C(N)=O)c(N3CCN(c4cccc(Cl)c4)CC3)nc12	3	22	0	2	1
COc1cc(/C=C(\C#N)C(=O)Nc2ccc3c(c2)OCCO3)ccc1O	41*	3	16	0	-4
Cc1c(NC(=O)C(C)OC(=O)c2ncc(Cl)c(Cl)c2Cl)c(=O)n(-c2ccccc2)n1C (stereo not given)	1	-1	0	-2	-1
OC(CN1CCCCC1)CN1CCCCC1	3	4	0	-2	11
Cc1cccc(NC(=O)c2ccc(CN3CCN(Cc4ccccc4)CC3)cc2)c1	14	-37*	1	-9	0
Cc1ccc(NC(=O)c2c(C)nc3sc(C(=O)Nc4ccc(F)cc4)c(N)c3c2-c2ccccc2Cl)c(C)c1	5	-39*	1	1	-2
CCCCCc1ccc(OCCC[n+]2ccccc2)c(CCCCC)c1	159*	-21	1	-9	-7
CN(C)c1ccc(CNC(=O)Cn2ccc3cc(S(=O)(=O)N4CCCCCC4)ccc32)cc1	3	3	0	-2	3
CCOC(=O)c1cc(-c2ccccc2)n(CC(=O)NC2CCC(C)CC2)c1C (stereo not given)	1	-3	0	-4	9
COc1ccc(NC(=O)c2ccco2)cc1NC(=O)c1cc(OC)c(OC)c(OC)c1	-1	-15	0	-6	-3
CC1(C)CC(=O)C2=C(C1)NC(=O)CC2c1ccccc1F (stereo not given)	1	-31*	0	-6	-6
COc1ccc(/C=N/NC(=O)CSc2ccccn2)cc1OC	1	-32*	1	-8	4
CC(C)n1nc(C(=O)Nc2ccc3c(c2)OCO3)c2ccccc2c1=O	1	-32*	0	·	1
COc1ccccc1-n1c(SCC(=O)NCC2CCCO2)nc2c([nH]c3ccccc32)c1=O (stereo not given)	-1	15	-1	-4	-2
SMILES	D1 agonist	D1 antagonist	TRHR agonist	D1 PAM	TRHR PAM
O=C(NNC1=NS(=O)(=O)c2ccccc21)c1ccc(Cl)cc1	0	-25	0	-9	3
COc1ccc(N2CCN(CC(=O)Nc3c(C)cc(C)cc3C)CC2)cc1	0	-9	-1	-3	1
O=C(c1ccc(-c2ccccc2)cc1)C1CCCN(C(=O)Cn2cncn2)C1 (stereo not given)	4	8	0	0	-5
O=C(NNS(=O)(=O)c1ccccc1)Nc1ccc(F)cc1	1	-36*	0	-7	-9
O=C(O)C1C2C=CC(C2)C1C(=O)NCc1ccccc1F (stereo not given)	2	13	0	-6	5
Cc1ccccc1-c1nc(CN2CCC(C(=O)NCc3ccc(F)cc3)CC2)c(C)o1	41*	-9	0	-3	44*
CCCN1C2CCCC1CC(NC(=O)c1ccc(C(C)(C)C)cc1)C2 (stereo not given)	8	10	0	4	8
CCCc1cc(=O)n2[nH]c(NCc3c(Cl)cccc3Cl)nc2n1	0	-5	0	4	4
O=C(NCc1ccccn1)C(=O)NN=C1CCCCCCC1	2	0	-2	-2	-11
O=[N+]([O-])c1ccc(CN2CCSCC2)cc1	4	-33*	-1	-11	-2
COc1ccc(OC)c(NC(=O)Cn2c(=O)cc(-c3ccccc3)c3c(C)nn(C)c32)c1	4	8	0	-4	5
CCCC(=O)N1CCN(Cc2ccc3c(c2)OCO3)CC1	2	11	0	6	-2
Cc1ccc(CNC(=O)c2cc(=O)c3cc(C)c(C)cc3o2)cc1	1	1	-1	-2	-9
CCOC(=O)c1c(NC(=O)/C=C/c2ccc(C(C)C)cc2)sc2c1CCC2	1	5	0	3	-2
CCOC(=O)Cn1c(=N)n(CCOc2ccc3ccccc3c2)c2ccccc21	32*	5	1	-10	2
O=C(CCS(=O)(=O)c1cccc2nonc12)Nc1c(F)cccc1F	1	0	0	1	6
COc1ccc2[nH]cc(/C=C/c3cc[n+](C)cc3)c2c1	2	0	13	4	4
CC(=O)c1c(C)[nH]c(C(=O)COC(=O)c2cccnc2Cl)c1C	11	-33*	1	-1	3
Cn1c(=O)c2c(nc(CN3CCN(C(=O)c4ccco4)CC3)n2CCc2ccccc2)n(C)c1=O	0	-74*	-1	2	-1
COc1cc(NC(=O)COc2ccc(Cl)cc2)ccc1-c1cc2ccccc2oc1=O	2	-41*	0	0	21
O=C(NCc1ccccc1)c1ccc2c(c1)CCN2S(=O)(=O)c1ccc(Cl)cc1	6	-13	3	-1	10
Cn1cc(CNC(=O)COc2ccc(Cl)cc2Cl)cn1	6	5	-1	-4	8

High-throughput results: PubChem BioAssay, National Center for Advancing Translational Sciences (NCATS)
